# Test results published in PubChem BioAssay (NCI).
# This is part of a sample that, as a whole, favours compounds with a hit. Of some 83,000 tested, about 20% had one in any assay.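 Single-dose data. Exposure time 48 hours. Values below 10 considered active.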 A number with no mark means an inactive call. Calls of active or inactive are those of the source.
# Assays:
# Test in all cases: NCI-60 one-dose screen, 48 h (100 = growth as untreated, 0 = no growth, -100 = all killed)
# Conditions in all cases: 10 µM unless noted
# [1] = system: NCI-H23 lung
# [2] = system: NCI-H226 lung
# [3] = system: NCI-H322M lung
# [4] = system: HOP-62 NSCLC
# [5] = system: NCI-H460 lung
# [6] = system: HOP-92 NSCLC
# [7] = system: NCI-H522 lung
# [8] = system: A549/ATCC NSCLC
# [9] = system: 786-0 renal
# [10] = system: COLO 205 colon
Structure (SMILES),growth [1],growth [2],growth [3],growth [4],growth [5],growth [6],growth [7],growth [8],growth [9],growth [10]
O=S(=O)(Nc1cc(F)cc(Cl)c1)c1ccc(-c2cnc(C3CC3)o2)cc1,44%,43%,44.5%,40.5%,20.7%,26.7%,1.55% (active),47.3%,30.7%,24.3%
c1cnc2c(-c3nc4ccc5[nH]ncc5c4c4c3CCCC4)c[nH]c2c1,22.4%,42.6%,21.3%,15%,7.48% (active),40.6%,-23.3% (active),16.6%,32.5%,26.7%
CC(C)C1=NOC(=O)C1=Cc1cn(-c2ccccc2)nc1-c1ccc(F)cc1,95.6%,93.7%,94.9%,90.1%,76.8%,89.8%,66.5%,81.4%,77.4%,94.4%
COc1ccc(C/C(C)=C(\c2ccc(Cl)cc2)c2ccc(OCCN3CCCCC3)cc2)cc1,91.9%,86.5%,96.7%,102%,101%,87.9%,87.3%,98.1%,93.8%,95.3%
CS(=O)(=O)Nc1cncc(-c2ccc3ncnc(Nc4cncc(Cl)c4)c3c2)c1,80%,80.8%,71.7%,73.4%,103%,31.5%,50.2%,81.7%,82.3%,93.8%
CCOC(=O)C#Cc1c(C(=O)OCC)nnn1Cc1ccc([N+](=O)[O-])cc1,86.2%,70.4%,100%,113%,98.7%,40.6%,-33.4% (active),96.1%,65.6%,-22.2% (active)
CCSc1nc2scc(C)c2c(=O)[nH]1,95.1%,99.2%,104%,106%,102%,101%,94.6%,99.2%,94%,111%
O=S(=O)(Nc1ccc(Cl)c(C(F)(F)F)c1)c1ccc(-c2cnc(C3CC3)o2)cc1,20.4%,46.7%,44.4%,12.2%,7.09% (active),-18.5% (active),-1.8% (active),8.92% (active),25.9%,2.71% (active)
Cn1cc(-c2csc(-c3c[nH]c4ccc(Br)cc34)n2)c2ccnc(Cl)c21,62.1%,59.4%,67.1%,101%,9.96% (active),64.2%,56.3%,42.4%,47%,42.5%
O=C1NC2(Nc3ccccc31)C(=O)Nc1c(Cl)cc(Cl)cc12 (stereo not given),104%,93.8%,110%,84.7%,102%,106%,103%,110%,103%,119%
COc1ccc(-c2ccc(=O)oc2-c2cc(OC)c(OC)c(OC)c2)cc1O,25.9%,42.7%,43.5%,-29% (active),-18% (active),89%,-11.7% (active),15.9%,-6.12% (active),12.5%
CC(C)COc1nc2c(c(=O)n(C)c(=O)n2C)n1C,98.5%,94.5%,105%,99%,105%,93.7%,101%,106%,104%,109%
CCOC(=O)n1ccn(C)c1=S,107%,109%,89.1%,60.5%,113%,104%,84.6%,101%,90.6%,31.9%
CCN(CC)CCn1c2ccc(OC)cc2c2sc3cc(OC)ccc3c(=O)c21,23.1%,71.4%,29.8%,38.1%,9.41% (active),41.7%,48.1%,19.1%,11.1%,18.6%
COCCn1cc(-c2csc(-c3cn(C)c4ccc(Br)cc34)n2)c2cccnc21,76.1%,86.4%,74.2%,70.8%,26.8%,65.3%,-35.7% (active),40.2%,19.8%,46.6%
O=C1C(Cl)=C(Nc2ccc(S(=O)(=O)N3CCOCC3)cc2)C(=O)c2ccccc21,83.5%,84.5%,99.8%,86.3%,94.9%,25.7%,21%,80.8%,71%,104%
CSc1nc2ccccc2cc1/C=C1/C=C(c2ccccc2)NC1=O,87.4%,92.9%,93%,79.1%,84.7%,70.2%,74.6%,81.9%,93.2%,93.8%
Cc1cc(=O)oc2cc(OCc3nn4c(Nc5nc6ccccc6s5)c(-c5ccccc5)nc4s3)ccc12,83.3%,92.2%,90.7%,90.2%,83.8%,77.1%,76.6%,94.4%,103%,104%
N#CC1=C(c2ccccc2)Nc2c(c(-c3ccc(Cl)cc3)nn2-c2ccccc2)C12C(=O)Nc1ccc(Cl)cc12 (stereo not given),92.1%,80.7%,91.3%,77.3%,71.2%,61.8%,72.2%,54.7%,79.2%,73%
CCCCCCCCCCCCCCCCOCCCOP(=O)(O)C1CCCN(O)C1=O (stereo not given),18.5%,-21.9% (active),28.6%,11.9%,-9.19% (active),39.3%,26.2%,17.8%,-10.4% (active),4.27% (active)
CC1(C)CC(=O)C2=C(C1)N(c1ccc(OC(F)(F)F)cc1)C(N)=C(C#N)C2c1ccc(Br)cc1F (stereo not given),75.8%,33.1%,59.1%,6.8% (active),25.3%,39.8%,88.6%,44.1%,35.7%,93.8%
N#Cc1ccc2c(c1)C(=O)c1c-2n(CCCN)c(=O)c2cc([N+](=O)[O-])ccc12,-57.6% (active),-71.6% (active),-81.5% (active),-89.5% (active),-100% (active),-2.3% (active),-72.2% (active),-100% (active),-90% (active),-100% (active)
C[PH+](c1nc2ccccc2nc1[PH+](C)C(C)(C)C)C(C)(C)C.C[PH+](c1nc2ccccc2nc1[PH+](C)C(C)(C)C)C(C)(C)C.[Au+].[Cl-] (stereo not given),-90.2% (active),-60.4% (active),-94% (active),-94.3% (active),-85.5% (active),-81.5% (active),-88.7% (active),-73.8% (active),-96.6% (active),-100% (active)
Cc1nc2sc(C(=O)Nc3cccc4ccccc34)c(N)c2cc1C(O)c1ccccc1 (stereo not given),7.51% (active),46.1%,51.4%,20.4%,0.274% (active),34%,-25.3% (active),9.88% (active),16.1%,-58.2% (active)
O=C(O)c1cn(C2CC2)c2cc(N3CCN(Cc4ccc5ccccc5c4O)CC3)c(F)cc2c1=O,26.4%,9.01% (active),23.4%,-31% (active),6.73% (active),-6.42% (active),24.8%,-23.4% (active),38.3%,33.4%
O=C1/C(=C/c2ccccc2Br)COc2ccc(O)cc21,92.5%,100%,93.8%,88.9%,95.3%,104%,31.3%,86.4%,73%,100%
Cc1cc(C(=O)Nc2ncc(Cc3cccc(C(F)(F)F)c3)s2)c2ccccc2n1,51.6%,54.4%,59.3%,31.8%,11.3%,28%,10.3%,24.7%,38%,19.2%
